# Assay results reported in PubChem BioAssay (NCATS).
# Values joined by “and” are separate entries in the source; they are usually repeats but may differ in a detail not shown here. Identical values can stand only once. Results filed as inconclusive are left out. Entries that show only a call come without a potency. Active and inactive are the calls of the source. Calls come from the whole dose curve.
# Key:
# [1] = Cytotoxicity counterscreen for inhibitors of SARS-CoV-2 cell entry (AID 1645845); details: outcome: dose series up to 57.1 µM unless noted; note: nearly all actives have a fitted effect of over 50% in size
# How it was run: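 HEK293-ACE2 cells (Expi293F stably expressing human ACE2) seeded overnight, then compound for 1 h plus 48 h at 37C. Viability as ATP content by luminescence; normalized to wells with cells and media-only wells.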
# [2] = Primary qHTS to identify inhibitors of SARS-CoV-2 cell entry (AID 1645846); details: SARS-CoV-2 pseudovirus cell entry assay, luminescence; activity change, negative = inhibition: at 57.1 µM (top of the series) unless noted; note: nearly all actives have a fitted effect of over 45% in size
# How it was run: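 Luminescence readout (Bright-Glo luciferase) 48 h after pseudoparticle addition. HEK293-ACE2 cells, 1500/well; compound pre-incubation 1 h; Normalized to spike PP and bald PP.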
# Potency is the fitted concentration of half-maximal effect.
Compound,Potency [1],"activity change, negative = inhibition [2]",Potency [2]
CC1=C2[N-][C@H]([C@H](CC(N)=O)[C@@]2(C)CCC(=O)NC[C@@H](C)OP(=O)([O-])O[C@H]2[C@@H](O)[C@@H](n3cnc4cc(C)c(C)cc43)O[C@@H]2CO)[C@]2(C)N=C(C(C)=C3N=C(C=C4N=C1[C@@H](CCC(N)=O)C4(C)C)[C@@H](CCC(N)=O)[C@]3(C)CC(N)=O)[C@@H](CCC(N)=O)[C@]2(C)CC(N)=O.O.[Co+2],inactive,-20.3%,–
CONC(=O)c1ccccc1Nc1cc(Nc2cc(C)nn2C(C)C)ncc1Cl,inactive,-10.2%,–
CCN(c1cc(-c2ccc(CN3CCOCC3)cc2)cc(C(=O)NCc2c(C)cc(C)[nH]c2=O)c1C)C1CCOCC1,inactive,–,inactive
Cn1cc(-c2cnc3ccc4ccc(CS(=O)(=O)NCc5ccccn5)cc4c(=O)c3c2)cn1,inactive,-59.2%,–
CNc1ncc2cc(-c3cc(NC(=O)NCCC(C)(C)C)c(F)cc3C)c(C)nc2n1,inactive,–,–
CNS(=O)(=O)Nc1nccc(Cc2c(C)c3ccc(Oc4ncccn4)cc3oc2=O)c1F,14.1 µM (active),–,–
Cc1sc2c(c1C)C(c1ccc(Cl)cc1)=N[C@@H](CC(=O)Nc1ccc(OCCOCCOCCOCCNc3cccc4c3C(=O)N(C3CCC(=O)NC3=O)C4=O)cc1)c1nnc(C)n1-2 (stereo not given in full),inactive,–,–
O=C(c1ccc(/C=C/c2n[nH]c3ccccc23)cc1)N1CCNCC1,inactive,–,inactive
COc1cc(C(=O)O)ccc1NC(=O)[C@@H]1N[C@@H](CC(C)(C)C)[C@](C#N)(c2ccc(Cl)cc2F)[C@H]1c1cccc(Cl)c1F,inactive,1.92%,–
Cc1nnc(C(C)C)n1C1CC2CCC(C1)N2CCC(NC(=O)C1CCC(F)(F)CC1)c1ccccc1 (stereo not given),inactive,-24.8%,–
O=C(O)c1ccccc1-c1ccc(/C=c2\sc3nc4cc(Br)cnc4n3c2=O)o1,inactive,-1.33% [at 27.1 µM],–
CC(C)n1cc(-c2ccc3c(c2)N(C)CC3)c2c(NS(=O)(=O)c3ccn(C)n3)ccnc21,inactive,-1.94%,–
C[C@@H]1[C@H](O)[C@@H](C)/C=C/C=C/C=C/C=C/C=C/C=C/C=C/[C@H](O[C@@H]2O[C@H](C)[C@@H](O)[C@H](N)[C@@H]2O)C[C@@H]2O[C@](O)(C[C@@H](O)C[C@@H](O)[C@H](O)CC[C@@H](O)C[C@@H](O)CC(=O)O[C@H]1C)C[C@H](O)[C@H]2C(=O)O,inactive,–,inactive
O=C(O)c1ccc(-c2c[nH]c3ncc(-c4ccccc4)cc23)cc1C1CCCC1,inactive,–,2.82 µM (active)
COc1c(Nc2ncc(Cl)c(N[C@H]3[C@H](C(N)=O)[C@@H]4C=C[C@@H]3C4)n2)ccc2c1CCC(N1CCOCC1)CC2 (stereo not given in full),inactive,-55.4%,–
O=C(Nc1ccccc1)Nc1ccc(-c2ccc(C(=O)[C@@H]3CCC[C@H]3C(=O)O)cc2)cc1,inactive,-45.3%,–
Cn1cc(-c2c[nH]c3ncnc(N4CCOCC4)c23)cn1,inactive,-0.441%,–
CN(CCOc1ccc(-c2ccc3c(c2)OCO3)cc1C(C)(C)C)CC(=O)O,inactive,-18.5%,–
COc1cc(-c2cn(C)c(=O)c3cnccc23)c(OC)cc1CN(C)C,inactive,-18.5%,–
O=C(N[C@H]1CCC[C@H](CO)C1)C1CCN(c2nc3cc(Cl)c(-c4ccc(Cl)cc4)cc3o2)CC1,inactive,-9.89%,–
O=C(O)CC1CCC(c2ccc(-c3ccc(Nc4ccc(C(F)(F)F)nc4)cn3)cc2)CC1 (stereo not given),inactive,-24.6%,–
C[C@@H](Oc1cc(C(=O)Nc2ccc(C(=O)N3CCN(C)CC3)cc2)nnc1N)c1c(Cl)ccc(F)c1Cl,28.2 µM (active),–,12.6 µM (active)
CCS(=O)(=O)N1CCC(C(C)n2c(C)c(C(=O)NCc3c(OC)cc(C)[nH]c3=O)c3ccccc32)CC1 (stereo not given),inactive,-8.61%,–
Cc1[nH]cnc1CN1CCN(C(=O)N[C@@H](CC(C)C)C(=O)O)[C@@H](Cc2ccccc2)C1=O,inactive,3.22%,–
O=C(NOCCO)c1ccc2cncn2c1Nc1ccc(I)cc1F,inactive,-11.2%,–

Compound,Potency [1],"activity change, negative = inhibition [2]",Potency [2]
CC1(N)CCN(c2cnc(-c3cccc(Cl)c3Cl)c(N)n2)CC1,inactive,-2.57% [at 27.1 µM],–
OC(c1ccc(-c2ccc(CN3CCN(Cc4ccncc4)CC3)cc2)c(F)c1)(C(F)(F)F)C(F)(F)F,inactive,–,inactive
COc1cc2c(NC3CCN(C4CCCCC4)CC3)nc(N3CCCN(C(C)C)CC3)nc2cc1OCCCN1CCCCC1,22.4 µM (active),–,11.2 µM (active)
O=C(c1ccc(NS(=O)(=O)c2cccc3cccnc23)cc1)N1CCN(CC2CC2)CC1,inactive,-15.9%,–
Cc1c(-c2ccc(-c3ccccc3F)cc2)nc2ccc(F)cc2c1C(=O)O,inactive,-89.2%,–
CN(C)c1cccc(-c2c3c(=O)n(-c4ccccc4Cl)[nH]c3cc(=O)n2C)c1,inactive,-19.6%,–
Nc1ncnc2c1c(COc1cccc(Cl)c1)nn2C1CCOCC1,inactive,–,inactive
COC1CCC(N2C(=O)CNc3ncc(-c4ccc(C(C)(C)O)nc4)nc32)CC1 (stereo not given),7.94 µM (active),–,15.8 µM (active)
C[C@H]1Oc2cc(cnc2N)-c2c(nn(C)c2C#N)CN(C)C(=O)c2ccc(F)cc21,inactive,-7.26%,–
O=C1CC(c2c[nH]c3ccc(F)cc23)C(=O)N1 (stereo not given),inactive,1.8%,–
CCc1c(C(=O)NNC(=O)[C@@H](O)c2cc(F)cc(F)c2)ccc(O)c1C,inactive,-19.8%,–
NC1=N[C@@]2(c3cc(NC(=O)c4ccc(F)cn4)ccc3F)COC[C@H]2CS1,inactive,-18.7%,–
COc1ccc(-c2oc3ncnc(N)c3c2-c2ccc(NC(=O)Nc3cc(C(F)(F)F)ccc3F)cc2)cc1,inactive,0.997%,–
CC(C)Cc1ccc([C@@H](C)C(=O)NS(C)(=O)=O)cc1,inactive,3.55%,–
CNC(=O)Cn1cc(-c2ccc3c(c2)C(F)CC32NC(=O)N(CC(=O)N(Cc3ccc(F)cc3)[C@@H](C)C(F)(F)F)C2=O)cn1 (stereo not given in full),inactive,-19.9% and -7.29%,–
O=C(CCCc1ccc2cccnc2n1)NCc1cc(-c2ccc(F)c(C(F)(F)F)c2)no1,inactive,-12.5%,–
COc1cc2nc(-c3cc(F)ccc3O)nc(N[C@@H]3CNC[C@H]3C(C)(C)O)c2cc1OC,3.98 µM (active),–,5.01 µM (active)
C=C1CCC[C@]2(C)C=C3OC(=O)C(C)=C3C[C@@H]12,inactive,-28.3%,–
C[C@@H]1N=C(N)NC(N(C)C)=N1,inactive,-14.7%,–
C[C@@H]1CCN(C(=O)N2CCCC2)C[C@@H]1N(C)c1ncnc2[nH]ccc12,inactive,–,inactive
CCOCOC[C@H](C[C@H](C)C(=O)NO)NC(=O)c1ccc(Oc2ccccc2)cc1,inactive,-23.9%,–
O=C(CCNC(=O)c1ccc(OC(F)(F)F)cc1)N[C@@H]1CCCc2ccccc21,inactive,4.82%,–
COc1ccc(Cl)c(Nc2nc3ccccc3nc2NS(=O)(=O)c2cccc(NC(=O)C(C)(C)N)c2)c1,inactive,-26.9%,–
CC1(C(=O)O)CCC2(C)CCC3(C)C(=CC(=O)C4C5(C)CCC(OC6OC(C(=O)O)C(O)C(O)C6OC6OC(C(=O)O)C(O)C(O)C6O)C(C)(C)C5CCC43C)C2C1 (stereo not given),inactive,–,inactive
